# Pf Dd2 inh: blocks in vitro growth of P. falciparum Dd2. P. falciparum Dd2 growth, SYBR Green, 72 h. hit rate 4.3% among 120,000. Potency, µM (doses to about 28.9 µM), inactives show at the highest dose activity, negative = inhibition, usual class: inhibitors. AID 1347417; active means well fitted inhibition curve with a large enough effect;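 further: plate controls were DMSO vehicle for no effect and reference drug for full effect; nearly all actives have a fitted effect of over 65% in size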
#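 Infected erythrocytes (Dd2, 0.3% parasitemia, 2.5% hematocrit final) are added to compound in RPMI-1640/Albumax II medium, grown 72 h at 37C in low oxygen, then lysed with saponin/Triton-X containing SYBR Green and read by fluorescence.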
# * hit, by the source's call; i = inactive; [ ] = dose if it differs, or a comment. The sample as a whole holds a higher share of hits than the screen did. Potency means the concentration at half of the fitted maximal effect.
SMILES,Pf Dd2 inh
COc1ccccc1NC(=O)CSc1nc(-c2cccc(Cl)c2)nc2c1Cc1c(CO)cnc(C)c1O2,7%
CCCc1nc(C(=O)N2CCC3(CC2)C(=O)N(C)c2ccccc23)cs1,-30%
CSc1ncccc1C(=O)N1CCc2nc[nH]c2C1,-3%
CC(C)CCN1CCC2(C1)C(=NC1CCCCC1)NC(=O)N2c1cccnc1 (stereo not drawn),77%
Cc1c(F)cccc1NC(=O)N1CCCC(c2noc(COc3ccccc3)n2)C1 (stereo not drawn),-86%
Cc1oc(-c2ccccc2F)nc1Cn1c(SCc2ccccc2F)nc2ccncc21,58%
CCc1nc2c(c(-c3ccc(O)cc3)n1)CN(Cc1ccnn1C)CC2,5%
CCCS(=O)(=O)N1CC[C@H](c2nc(C)no2)[C@H](NC(=O)COC)C1,i[5.79 µM]
COc1ccc(-c2cc(C[C@H]3CNCC[C@H]3CC(=O)O)no2)cc1,-16%[44.1 µM]
CCc1cccc2c(C(CC(=O)N3CCc4ccccc4C3)c3cccc4c3OCO4)c[nH]c12 (stereo not drawn),8.9µM*
COc1cc(OC)c(NC(=O)Cn2ccn3nc4c(c3c2=O)CCCC4)cc1Cl,i
Cc1nc2ccc(C(=O)N3C[C@@H](CN4CCCCC4)[C@@H](CO)C3)cc2s1,-18%
O=C1CN(C(=O)CCC(=O)N2CCCC(Cc3nncn3Cc3ccccc3)C2)c2ccccc2N1 (stereo not drawn),i
OCC1(CN2CCCC2)CCN(Cc2cnn(-c3ccccc3)c2)CC1,i
Cc1ccc(O)c(NC(=O)c2cc(-c3ccccc3O)no2)c1,2.2µM*
COc1ccc(C(CC(=O)N2CCN(C)CC2)c2ccccc2)cc1 (stereo not drawn),-20%
Cc1cccc(C(=O)N2CC(c3noc(C4CCCN4C)n3)C2)c1 (stereo not drawn),i
C=CCOC(=O)C1=C(C)N(Cc2ccc(Br)cc2)C(=O)CC1c1ccccc1Cl (stereo not drawn),-22%
N#Cc1cc2c(nc1SCC(=O)Nc1ccc(Cl)c(C(F)(F)F)c1)C1CCN2CC1,5µM*
Cc1nc(C2CCCCN2C(=O)c2ccco2)n[nH]1 (stereo not drawn),-3%
CC(C)c1ccc(NS(=O)(=O)c2ccc3[nH]c(=O)ccc3c2)cc1,-2%
Cc1oc(C(O)c2ccccc2)nc1C(=O)Nc1ccc(C(=O)Nc2ccccc2)cc1 (stereo not drawn),i
O=C(Oc1ccccc1)N1CCC(Oc2cnc3c(ccn3-c3cncnc3)c2)CC1,i
CN1CC(=O)N(c2ccccc2F)Cc2c1ncnc2N1CCC(c2ccccc2)CC1,i
COCc1noc([C@@H]2CC(F)(F)CN2C(=O)COc2ccccc2)n1,i
SMILES,Pf Dd2 inh
CCN(CC)Cc1cnc2c(C(=O)N(CC)CC)cnn2c1,22%
O=C(c1ccncc1)N1CCC2(CC1)CC(N1CCCC1)CCO2 (stereo not drawn),38%
CCCCOc1ccc(C2C(C(=O)Nc3ccccc3OC)=C(C)Nc3nnnn32)cc1OC (stereo not drawn),i
O=C(O)[C@]12CCCN[C@@H]1CCN(c1cc(N3CCOCC3)ncn1)C2,-15%
CCn1ncc(N2CCC(NC(=O)c3ccc(C)cc3C)CC2)cc1=O,-18%
CCc1nnc(SCC(=O)Nc2ccc(OC)c(OC)c2)c2cc3occc3n12,1%
Cn1cnc(S(=O)(=O)N2CCC(N3C(=O)C4(CCCC4)C3c3ccccc3)CC2)c1 (stereo not drawn),-11%
COc1ccc(C(=O)N2CC[C@@H](CC(=O)O)[C@@H](CCN3CCCN(C(C)=O)CC3)C2)cc1,30%
COc1ccc(Cn2c(=O)[nH]c3cc(C(=O)N4CCN(c5ccccc5)CC4)ccc3c2=O)cc1,3%
O=C(Cc1c[nH]c2ccccc12)NCC(=O)N1CCCCCNC(=O)CC1c1ccccc1 (stereo not drawn),-17%
Cc1ccc(CN2C(=O)C(O)(c3c(C)[nH]c4ccccc34)c3ccccc32)cc1 (stereo not drawn),-14%
CCNC(=O)c1c(C)oc2c1CN(Cc1ccc(Br)o1)CC2,7.9µM*
COc1ccc(OC)c(CNC(=O)c2c(OC)cc(=O)n3c2CCCC3)c1,-4%
COCCNc1ncccc1-c1noc([C@@H]2CCCN2C2CCC2)n1,-18%[44.1 µM]
Cn1nc2n(c1=O)CCN(Cc1ccc3c(c1)CCO3)CC2,-9%
CCOCCCNc1nc2cc(OC)c(OC)cc2c2nc(-c3ccccc3)nn12,0.28µM*
O=C(C1CC1)N1CCc2nc(-c3ccccc3)nc(-c3ccc(Cl)cc3)c2C1,i
CCC1(N2CCN(S(=O)(=O)c3ccc(Cl)s3)CC2)CCN(C(=O)C(C)C)C1 (stereo not drawn),-11%
O=C(NCCc1ccccc1)N1CCC(c2noc(-c3cccnc3)n2)C1 (stereo not drawn),7%[5.79 µM]
O=C(c1ccoc1)N1CCc2nn(Cc3ccccc3)c(=O)n2CC1,7%
Cc1ccc2nc(Cl)c3cc(C(=O)N4CCCCC4C)sc3c2c1 (stereo not drawn),-17%
O=C(NC(=O)c1cccc(F)c1)Nc1ccc(-c2cc(C(F)(F)F)nn2-c2ccccc2)cc1,-18%
O=C1CCN(S(=O)(=O)c2ccccc2)CCCCCCN1,22%
CC(=O)N1CC2(Cc3ccccc31)CN(C(=O)C1CCCC1)C2,-23%[44.1 µM]
COc1cccc(C(=O)N2CCc3cc(OC)c(OC)cc3C2COc2ccc3c(C)cc(=O)oc3c2)c1 (stereo not drawn),8.9µM*
SMILES,Pf Dd2 inh
CC1=C(C(=O)Nc2ccc(C)cc2)C(c2ccccc2Cl)n2nnnc2N1 (stereo not drawn),23%
Cn1c(C(=O)N2CCCC2)cc2c1CCN(Cc1ccccc1)C2,-6%
CCc1noc(-c2cccn3c(CNC(=O)COc4ccc(F)cc4)nnc23)n1,0.71µM*
COCc1noc([C@@H]2CC(F)(F)CN2C(=O)c2occc2C)n1,i
O=C1Nc2ccc(-c3ccccc3)cc2C(=O)N2CCN(C(=O)c3cccnc3)C[C@H]12,-25%[44.1 µM]
Cc1ccc(Cl)cc1NC(=O)c1ccc(-c2nc(CSc3ccccc3)c(C)o2)cc1,i
CCc1nc(CN2CCCC(CO)(CC3CC3)C2)cs1 (stereo not drawn),13µM*
COCCNC(=O)c1nc(-c2ccc(F)cc2)c2ccccn12,i
CCOc1ccc(NC(=O)CSc2nc3c([nH]c4ccccc43)c(=O)n2-c2cc(C)cc(C)c2)cc1,i
CC(=O)Nc1ccc(C(=O)NC2CCN(c3cc(-c4ccc(Cl)cc4)[nH]n3)CC2)cc1,i
COc1ccccc1Cn1cc(C(=O)c2ccc(F)cc2)c(=O)c2cc3c(cc21)OCO3,5%
COc1cc2nc(SCC(=O)Nc3cccc(C)c3)n3nc(CCn4c(C)nc5ccccc54)nc3c2cc1OC,2.2µM*
CCCN(CCC)CCNC(=O)CN1C(=O)COc2ccc(S(=O)(=O)N3CCC(C)CC3)cc21,4.5µM*
CCOC(=O)c1c(NC(=O)COc2ccc(Cl)cc2C)sc2c1CCCCC2,-7%
O=C(C1CCCC1)N1CCC(C(=O)O)(c2ccccc2)CC1,-2%
COc1cc(OCc2ccccc2)ccc1CN1C[C@@H]2CCN[C@@H]2C1,10µM*
